# Assay results from PubChem BioAssay (Tox21).
# Records with an inconclusive call do not appear. A call without a number means that no potency is given here. Values without a mark were called inactive. Active and inactive are the calls of the source. Calls come from the whole dose curve; as a rule, active = well fitted curve in the direction sought with a large enough effect in the repeat runs; inconclusive = weak or mixed curves; inactive = no such curve, though single readings can be large; an effect the other way counts as inactive or inconclusive.
# Legend:
# [1] = target: Cytochrome P450 1A2 (Homo sapiens) (UniProt P05177); experiment: Cytochrome P450 Family 1 Subfamily A Member 2 (CYP1A2) small molecule antagonists: luciferase reporter qHTS assay (AID 1671199); note: potency is the fitted concentration of half-maximal effect; for activity change, negative = inhibition: series mostly up to about 120 µM
# Chain of Cytochrome P450 1A2 (Homo sapiens) (P05177 whole entry, looked up): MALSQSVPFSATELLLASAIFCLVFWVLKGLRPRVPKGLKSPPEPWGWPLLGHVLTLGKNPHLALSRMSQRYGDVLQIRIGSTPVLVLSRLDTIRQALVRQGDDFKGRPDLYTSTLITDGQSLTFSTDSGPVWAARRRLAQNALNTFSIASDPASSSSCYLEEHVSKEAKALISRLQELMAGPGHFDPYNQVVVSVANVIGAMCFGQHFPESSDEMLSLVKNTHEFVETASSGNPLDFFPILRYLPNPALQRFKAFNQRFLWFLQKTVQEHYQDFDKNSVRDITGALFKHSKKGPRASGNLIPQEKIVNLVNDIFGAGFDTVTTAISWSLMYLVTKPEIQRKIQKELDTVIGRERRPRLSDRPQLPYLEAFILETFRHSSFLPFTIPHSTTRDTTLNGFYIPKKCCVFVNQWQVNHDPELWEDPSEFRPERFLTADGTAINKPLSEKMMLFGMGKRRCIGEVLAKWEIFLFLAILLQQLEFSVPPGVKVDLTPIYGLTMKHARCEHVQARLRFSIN
# In short: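 Luminescence readout (relative luminescence units) after luciferin detection reagent, 20 min RT. Preceded by 1 h room-temperature CYP1A2 reaction with NADPH regeneration solution following 10 min compound preincubation with enzyme and proluciferin substrate. Furafylline positive control.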
# [2] = target: Cytochrome P450 3A4 (Homo sapiens) (UniProt P08684); experiment: Cytochrome P450 Family 3 Subfamily A Member 4 (CYP3A4) small molecule antagonists: luciferase reporter qHTS assay (AID 1671201); note: potency is the fitted concentration of half-maximal effect; for activity change, negative = inhibition: series mostly up to about 120 µM
# Chain of Cytochrome P450 3A4 (Homo sapiens) (P08684 whole entry, looked up): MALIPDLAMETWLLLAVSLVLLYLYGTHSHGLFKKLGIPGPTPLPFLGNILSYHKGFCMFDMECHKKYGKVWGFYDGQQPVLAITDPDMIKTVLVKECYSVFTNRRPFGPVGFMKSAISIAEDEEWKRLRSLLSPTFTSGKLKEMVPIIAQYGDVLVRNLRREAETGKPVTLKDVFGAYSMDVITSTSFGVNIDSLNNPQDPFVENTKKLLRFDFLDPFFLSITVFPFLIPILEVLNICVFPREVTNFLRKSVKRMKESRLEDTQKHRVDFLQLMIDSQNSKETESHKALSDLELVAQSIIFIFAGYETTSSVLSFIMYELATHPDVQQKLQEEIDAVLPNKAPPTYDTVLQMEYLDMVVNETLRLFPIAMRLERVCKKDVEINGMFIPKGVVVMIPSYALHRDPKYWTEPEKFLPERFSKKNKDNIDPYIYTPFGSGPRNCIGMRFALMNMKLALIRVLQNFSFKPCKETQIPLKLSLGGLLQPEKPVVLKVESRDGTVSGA
# In short: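 Enzyme and proluciferin substrate are mixed with test chemicals for 10 min, then NADPH regeneration system drives turnover for 1 h at room temperature. A detection reagent halts the reaction; luminescence after 20 min gives relative activity.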
# [3] = target: Voltage-gated inwardly rectifying potassium channel KCNH2 (Homo sapiens) (UniProt Q12809); experiment: Human Ether-a-go-go-Related Gene (hERG) channel small molecule antagonists: fluorescence cell-based qHTS assay (AID 1671200);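 note: hERG-expressing U2OS cells given a thallium stimulus after FluxOR II dye loading; series mostly up to about 77 µM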
# Chain of Voltage-gated inwardly rectifying potassium channel KCNH2 (Homo sapiens) (Q12809 whole entry, looked up): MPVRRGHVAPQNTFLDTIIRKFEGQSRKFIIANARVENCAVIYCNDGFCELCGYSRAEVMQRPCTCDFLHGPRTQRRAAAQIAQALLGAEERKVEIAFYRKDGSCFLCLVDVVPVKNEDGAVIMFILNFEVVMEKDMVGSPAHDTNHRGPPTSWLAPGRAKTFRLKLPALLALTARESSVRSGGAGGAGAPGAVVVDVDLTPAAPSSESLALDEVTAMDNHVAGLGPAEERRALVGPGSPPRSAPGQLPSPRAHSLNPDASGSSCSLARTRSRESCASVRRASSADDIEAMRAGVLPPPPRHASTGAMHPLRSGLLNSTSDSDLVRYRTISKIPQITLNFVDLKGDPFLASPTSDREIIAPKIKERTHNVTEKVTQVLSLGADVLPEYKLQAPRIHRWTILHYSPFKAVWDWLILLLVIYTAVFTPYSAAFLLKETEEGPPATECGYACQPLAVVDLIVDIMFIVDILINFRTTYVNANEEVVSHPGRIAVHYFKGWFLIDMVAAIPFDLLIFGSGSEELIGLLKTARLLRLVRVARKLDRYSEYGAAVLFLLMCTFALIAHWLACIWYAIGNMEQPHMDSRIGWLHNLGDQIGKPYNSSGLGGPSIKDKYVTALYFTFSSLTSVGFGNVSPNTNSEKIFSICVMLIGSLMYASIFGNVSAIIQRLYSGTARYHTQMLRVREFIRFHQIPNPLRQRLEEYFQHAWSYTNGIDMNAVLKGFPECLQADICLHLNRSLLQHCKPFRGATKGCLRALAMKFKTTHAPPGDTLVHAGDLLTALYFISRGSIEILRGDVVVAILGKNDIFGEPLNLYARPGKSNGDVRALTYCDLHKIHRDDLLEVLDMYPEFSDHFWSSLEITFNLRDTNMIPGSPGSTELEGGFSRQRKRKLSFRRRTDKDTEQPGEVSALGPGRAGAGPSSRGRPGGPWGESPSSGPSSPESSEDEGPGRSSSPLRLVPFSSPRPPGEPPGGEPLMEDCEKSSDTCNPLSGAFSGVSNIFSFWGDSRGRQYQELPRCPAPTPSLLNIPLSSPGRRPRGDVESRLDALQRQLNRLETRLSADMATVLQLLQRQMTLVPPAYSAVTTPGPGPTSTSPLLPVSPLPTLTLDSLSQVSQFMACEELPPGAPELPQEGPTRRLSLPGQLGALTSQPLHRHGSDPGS
# In short: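 First, 1000 cells per well are seeded and cultured overnight at 37 C. Next, FluxOR II dye is loaded for 1 h at room temperature, protected from light. After 10 more minutes, stimulus is added and fluorescence is read.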
# Note: nearly all actives have a fitted effect of over 50% in size.
smiles,measurement,setting,value
CC[C@H](C)C(=O)O[C@H]1C[C@H](O)C=C2C=C[C@H](C)[C@H](CC[C@@H](O)C[C@@H](O)CC(=O)O)[C@H]21,Potency,[1],inactive
same,Potency,[2],inactive
C[C@H](CCC(=O)O)[C@H]1CC[C@H]2[C@@H]3C(=O)C[C@@H]4CC(=O)CC[C@]4(C)[C@H]3CC(=O)[C@]12C,Potency,[1],inactive
same,Potency,[2],inactive
Cc1nc2n(c(=O)c1CCN1CCC(c3noc4cc(F)ccc34)CC1)CCC[C@H]2O,Potency,[1],inactive
same,"activity change, negative = inhibition",[2],3.18% [at 23.6 µM]
CC(=O)c1sc(C)nc1C,Potency,[1],inactive
same,Potency,[2],inactive
CCC(C)NC(N)=O (centres undefined),Potency,[1],inactive
same,Potency,[2],inactive
O=C(c1ccc(O)cc1)c1ccc(O)c(O)c1O,Potency,[3],inactive
CC(=O)NCCCCCC(=O)O,Potency,[1],inactive
same,Potency,[2],inactive
OCCCCC(O)CO (centres undefined),Potency,[1],inactive
same,Potency,[2],inactive
C[C@@H](Oc1ccc(CNC(=O)c2cccnc2Oc2ccc3c(c2)OCO3)c(F)c1)C(=O)O,Potency,[3],inactive
CCCCNc1ccc(C(=O)OCCN(C)C)cc1,Potency,[3],inactive
O=C(Nc1ccc(Cl)c(Cl)c1)C1CC1,Potency,[3],inactive
O=P(O)(O)OP(=O)(O)O,Potency,[3],inactive
CC(C)NCC(O)COc1cccc2[nH]ccc12 (centres undefined),Potency,[3],inactive
Cc1ccccc1C(=O)Nc1ccc(C(=O)N2CCCC(N(C)C)c3ccccc32)cc1 (centres undefined),Potency,[3],inactive
O=C1c2cccc3c2[C@H](CCC3)CN1[C@@H]1CN2CCC1CC2,Potency,[3],inactive
O=C(NCC(O)CO)c1c(I)c(C(=O)NCC(O)CO)c(I)c(N(CCO)C(=O)CO)c1I (centres undefined),Potency,[3],inactive
COc1cc(C(=S)N2CCOCC2)cc(OC)c1OC,Potency,[1],inactive
same,Potency,[2],inactive
NNc1nnc(NN)c2ccccc12,Potency,[3],inactive
CC(CO)c1ccccc1 (centres undefined),Potency,[1],inactive
same,Potency,[2],inactive
CN(C)C(=O)CNC(=O)Cc1ccccc1,Potency,[1],inactive
same,Potency,[2],inactive
FC(F)(F)c1ccccc1-n1ccnc1,Potency,[3],inactive
CCCCN,Potency,[1],inactive
same,Potency,[2],inactive
COc1cc(N)ccc1C,Potency,[1],4.98 µM (active)
same,Potency,[2],11.1 µM (active)
COc1cc2c(cc1OC)[C@@H]1CC(=O)[C@@H](CC(C)C)CN1CC2,Potency,[3],inactive
NCCN1CCOCC1,Potency,[3],inactive
N[C@@H](CCC(=O)N[C@@H](CS)C(=O)NCC(=O)O)C(=O)O,"activity change, negative = inhibition",[3],7.2% [at 15.8 µM]
NS(=O)(=O)c1cc2c(cc1Cl)CN(C1CCCCC1)C2=O,Potency,[1],inactive
same,Potency,[2],inactive
CC1=C(C(=O)O)N2C(=O)[C@@H](NC(=O)[C@H](N)c3ccc(O)cc3)[C@H]2SC1,Potency,[3],inactive
COc1ccc(-c2cc(=O)c3c(O)cc(O[C@@H]4O[C@H](CO[C@@H]5O[C@@H](C)[C@H](O)[C@@H](O)[C@H]5O)[C@@H](O)[C@H](O)[C@H]4O)cc3o2)cc1O,Potency,[1],inactive
same,Potency,[2],inactive
O=C(/N=N/C(=O)OCc1ccccc1)OCc1ccccc1,Potency,[1],17.8 µM (active)
same,Potency,[2],39.9 µM (active)
C=C(C)C(=O)OCCN(CC)CC,Potency,[1],35.5 µM (active)
same,Potency,[2],inactive
O=C(O)Cc1cn(-c2ccccc2)nc1-c1ccc(Cl)cc1,Potency,[1],inactive
same,Potency,[2],inactive
COC(=O)C1CC(=O)C(C(=O)OC)CC1=O (centres undefined),"activity change, negative = inhibition",[3],0.39% [at 6.97 µM]
same,"activity change, negative = inhibition",[2],9.87% [at 10.5 µM]
CC(C)=CCOC(=O)c1ccccc1,Potency,[3],inactive
same,Potency,[2],inactive
Nc1ccc([N+](=O)[O-])c(N)c1,Potency,[3],inactive
same,Potency,[2],inactive
CC(=O)Nc1cccc(C)c1,Potency,[3],inactive
same,Potency,[2],inactive
CC(=O)c1ccc2c(c1)Cc1ccccc1-2,Potency,[3],inactive
same,Potency,[2],inactive
